Consider seven compounds from PubChem BioAssay (NCATS).

Each structure is given as a SMILES string. “And” between values parts separate entries of the source, which are not always exact repeats. Equal values may be shown once. A number with no mark means an inactive call. Inconclusive results are not listed. The source made the active and inactive calls. Unless noted, the call rests on the fitted dose curve; in most records, active means well fitted curve in the direction sought with a large enough effect; inconclusive means small, poorly fitted or top-dose-only effect, or another doubt; inactive means no such curve, though single readings can be large; an effect the other way counts as inactive or inconclusive.

A short description of experiment [1]: AP1 Signaling Pathway (AID 357; active means well fitted curve in either direction with a large enough effect, not every such curve was filed as active;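 further: ME-180 reporter cells stimulated with EGF at its EC50 level; on the % scale 0 is the no-effect control and ±100 the full control effect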). The settings on record: ME-180 AP-1-bla reporter, EGF-induced, beta-lactamase ratio, 5 h; at 7.69 µM (top of the series) unless noted. The procedure, abridged:
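Beta-lactamase reporter under AP-1 response element, ME-180 background. Stimulus: EC50 EGF. Compound exposure 5 h, 37 °C. Detection: CCF4, 2.5 h RT, 460/530 nm. Values: AC50 from titration.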

Experiment [2] has as its target Cytochrome P450 1A2 (Homo sapiens) (UniProt P05177). In words: p450-cyp1a2 (AID 410; calls by dose curve; further: potency means the concentration at half of the fitted maximal effect;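 on activity change, negative = inhibition: -100% = full effect of reference inhibitor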). The procedure, abridged:
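O-Demethylation of luciferin 6' methyl ether by human CYP1A2 is monitored as luciferase luminescence. Substrate sits at Km (100uM); enzyme is 20nM. Values are scaled to 57 uM furafylline as maximal inhibition.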

Experiment [3] is described as follows: NFAT Signaling Pathway (AID 444; active means well fitted curve in either direction with a large enough effect, not every such curve was filed as active;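 further: carbachol stimulus at about its EC50 of 1 µM final; on the % scale 0 is the no-effect control and ±100 the full control effect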). The conditions noted are these: Jurkat NFAT-bla M1, carbachol, beta-lactamase ratio, 5 h; at 7.69 µM (top of the series) unless noted. The procedure, abridged:
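Jurkat cells with NFAT-driven β-lactamase reporter and co-expressed M1 receptor, stimulated with carbachol (final 1 uM, ~EC50), compound titration, 5 h at 37 °C. CCF4 loaded 1 h at RT; 460/530 nm ratio gave %activity and AC50.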

Experiment [4] in a line: Stat Signaling Pathway (AID 446; active means well fitted curve in either direction with a large enough effect, not every such curve was filed as active;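 further: ME-180 cervical cancer cells given 40 pM IL-6 alongside compound; SIE-controlled beta-lactamase reporter measured as 460/530 nm FRET emission ratio; on the % scale 0 is the no-effect control and ±100 the full control effect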). The settings on record: ME-180 (cervical carcinoma) SIE beta-lactamase reporter, IL-6 stimulated, 5 h; at 7.69 µM (top of the series) unless noted. The procedure, abridged:
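Emission at 460 and 530 nm (excitation 405 nm) reports SIE-controlled beta-lactamase in ME-180 cells. Cells received compound with 40 pM IL-6 for 5 hrs at 37 C; data scaled between 300 pM IL-6 and 125 nM JAK-inhibitor controls.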

The target of experiment [5] is Glucocorticoid receptor (Homo sapiens) (UniProt P04150). The experiment in a line: GR-GFP Redistribution (AID 450;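 active means compounds whose dose series gives a full or clear partial fitted curve of increased nuclear translocation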; further: potency means the concentration at half of the fitted maximal effect). The settings on record: U2OS GR-GFP nuclear translocation, laser cytometry, 2 h.
Glucocorticoid receptor (Homo sapiens), sequence (P04150 whole entry, looked up, the tested form may be a part): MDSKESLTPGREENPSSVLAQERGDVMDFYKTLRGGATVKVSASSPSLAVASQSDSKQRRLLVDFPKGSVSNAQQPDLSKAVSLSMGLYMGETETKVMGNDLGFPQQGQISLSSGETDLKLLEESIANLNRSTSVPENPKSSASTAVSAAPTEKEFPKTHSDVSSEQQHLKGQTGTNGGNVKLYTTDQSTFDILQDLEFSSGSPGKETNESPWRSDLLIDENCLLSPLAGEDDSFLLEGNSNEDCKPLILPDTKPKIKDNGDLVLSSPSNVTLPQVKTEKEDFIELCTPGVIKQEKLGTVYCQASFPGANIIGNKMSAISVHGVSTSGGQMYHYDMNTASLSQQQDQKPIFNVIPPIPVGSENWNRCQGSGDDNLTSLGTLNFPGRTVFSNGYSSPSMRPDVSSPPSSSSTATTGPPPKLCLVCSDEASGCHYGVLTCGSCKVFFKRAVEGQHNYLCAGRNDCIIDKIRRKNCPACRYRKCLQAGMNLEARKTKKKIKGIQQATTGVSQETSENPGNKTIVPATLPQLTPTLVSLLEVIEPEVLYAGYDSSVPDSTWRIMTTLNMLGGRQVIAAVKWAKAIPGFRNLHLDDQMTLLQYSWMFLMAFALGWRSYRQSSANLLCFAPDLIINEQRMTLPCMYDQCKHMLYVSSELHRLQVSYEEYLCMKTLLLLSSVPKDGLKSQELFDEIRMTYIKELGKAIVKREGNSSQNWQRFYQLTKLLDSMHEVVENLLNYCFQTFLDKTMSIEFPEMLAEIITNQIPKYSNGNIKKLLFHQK
Experiment [6] shares this target. In words: GR-EFC Redistribution (AID 451; calls by dose curve; further: potency means the concentration at half of the fitted maximal effect). The settings on record: CHO-K1 GR-EFC translocation, beta-gal luminescence, 2 h. The procedure, abridged: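 CHO-K1 cells expressing nuclear EA and GR-ED fragments of b-gal; compounds titrated up to 46 uM final, 2 h at 37 C. GR nuclear translocation read as complemented b-gal luminescence after 1 h RT detection.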
Experiment [7] deals with Mitogen-activated protein kinase 10 (Mus musculus) (UniProt Q61831). The experiment in a line: JNK3 AlphaScreen Assay (AID 530; active means well fitted curve in either direction with a large enough effect, not every such curve was filed as active;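 further: kinase came from lysate of stimulated human HepG2 cells; signal reports phosphorylation of biotinylated GST-cJun 1-79 at Ser73 with 10 µM ATP; on the % scale 0 is the no-effect control and ±100 the full control effect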). An outline of the steps:
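Activity was read by AlphaScreen after JNK3-containing HepG2 lysate (cytokine pre-activated) phosphorylated biotinylated GST-cJun with 10 uM ATP at room temperature. Phospho-Ser73 cJun antibody with Protein-A acceptor beads provided detection.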

The target in experiment [8] is Guanine nucleotide-binding protein G(i) subunit alpha-1 (Homo sapiens) (UniProt P63096). In words: qHTS Assay for Inhibitors of RGS12 GoLoco Motif Activity (Green Fluorophore) (AID 879).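 Further: 0% = labeled peptide with Gαi1 and full inhibition = labeled peptide alone without protein; negative values mean loss of peptide binding seen as reduced polarization.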 An outline of the steps: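 A drop in FITC polarization marked displacement of the FITC-tagged RGS12 GoLoco peptide (10 nM) from Gαi1 (50 nM). Compounds were incubated 10 min at room temperature in Tris pH 7.5 buffer containing 150 mM NaCl, 0.1 mM GDP and 0.05% NP40; unlabeled peptide titration served as control.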
Guanine nucleotide-binding protein G(i) subunit alpha-1 (Homo sapiens), sequence (P63096 whole entry, looked up): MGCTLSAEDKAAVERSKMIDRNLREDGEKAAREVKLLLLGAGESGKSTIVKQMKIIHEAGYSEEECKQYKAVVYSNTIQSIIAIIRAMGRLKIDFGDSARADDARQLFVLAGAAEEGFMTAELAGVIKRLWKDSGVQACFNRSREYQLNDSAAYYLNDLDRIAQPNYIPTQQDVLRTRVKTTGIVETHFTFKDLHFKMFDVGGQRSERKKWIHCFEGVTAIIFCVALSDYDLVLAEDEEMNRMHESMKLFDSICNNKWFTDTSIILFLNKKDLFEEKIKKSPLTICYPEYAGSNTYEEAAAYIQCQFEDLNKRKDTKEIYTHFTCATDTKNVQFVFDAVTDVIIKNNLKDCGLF
(qHTS replaces the single test concentration by a dilution series.)

Experiment [9] addresses Cytochrome P450 3A4 (Homo sapiens) (UniProt P08684). In words: qHTS Assay for Activators of Cytochrome P450 3A4 (AID 885). Further: nearly all actives have a fitted effect of over 65% in size. The procedure, abridged: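 Activators are scored by enhanced luminescence from CYP3A4 conversion of luciferin-PPXE (25uM, equal to KM) to luciferin, after 60 min at RT with an NADPH-regenerating system.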
In experiment [10] the target is Cytochrome P450 2D6 (Homo sapiens) (UniProt P10635). In words: qHTS Assay for Inhibitors and Substrates of Cytochrome P450 2D6 (AID 891). Further: potency means the concentration at half of the fitted maximal effect; nearly all actives have a fitted effect of over 60% in size. The procedure, abridged:
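Luminescent read-out of luciferin formed by 5 nM human CYP2D6 demethylating 30 uM Luciferin-ME EGE (Km level) over 60 min at room temperature after NADPH regeneration addition. Data normalized to full inhibition by 1.43 uM quinidine.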

Experiment [11] addresses Pyruvate kinase (Leishmania mexicana) (UniProt Q27686). The experiment in a line: qHTS Validation Assay for Inhibitors of Leishmania Mexicana Pyruvate Kinase (AID 945).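 Further: 0% = DMSO only neutral control wells.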 The procedure, abridged:
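Substrate mix (0.5 mM PEP, 0.1 mM ADP, 7 mM MgCl2, 50 mM KCl, pH 7.2 imidazole) received compound by pin tool, then 0.2 nM LmPYK E451W. After 1 h at room temperature, PKLight was added and luminescence measured.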

For experiment [12], the target named is Alpha-galactosidase A (Homo sapiens) (UniProt P06280). The experiment in a line: Counterscreen for Glucocerebrosidase Inhibitors: qHTS Assay for Human alpha-Galactosidase at pH 4.5 (AID 992). Further: 0% is about no effect. An outline of the steps:
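Fluorogenic 4-MU alpha-D-galactoside (80 uM) hydrolysis, 2 nM enzyme, pH 4.5 citrate buffer + 0.005% Tween-20; 20 min RT; NaOH/glycine pH 10 stop; Ex365/Em440. Compounds titrated 0.7 nM–77 uM; Hill-equation AC50.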
(The purpose of a counterscreen is to sort out artefacts and off-target activity.)

The target of experiment [13] is alpha-glucosidase (Oryza sativa, rice) (UniProt Q653V4). The experiment in a line: Counterscreen for Glucocerebrosidase Inhibitors: qHTS Assay for Rice alpha-Glucosidase at pH 5.0 (AID 997).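 Further: 0% = full activity with enzyme and -100% = basal without enzyme.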 The procedure, abridged:
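Endpoint fluorogenic assay at pH 5.0: compounds (0.7 nM to 77 uM) titrated against 4 nM rice enzyme and 400 uM 4-MU-alpha-glucoside for 20 min at room temperature; NaOH/glycine stop, read ex 365/em 440 nm, Hill-fitted AC50.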

The target of experiment [14] is 3',5'-cyclic-AMP phosphodiesterase 4B (Homo sapiens) (UniProt Q07343). In words: qHTS Assay for Inhibitors of PDE-IV (AID 607; active means well fitted activation curve with a large enough effect in the main read-out, with a control signal flat, not every such curve was filed as active; further: % of control where 0% means no effect). The procedure, abridged:
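The readout is membrane depolarisation from a cAMP-sensing CNG channel, detected with a potential dye at ex 535/em 590. Cells were HEK293-derived (endogenous PDE-IV) at 1000 cells/well, titrated up to 22.9 uM final.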

Experiment [15] is described as follows: qHTS Assay for Identification of Small Molecule Antagonists for NFkB Signaling Pathway (AID 895; active means well fitted inhibition curve with a large enough effect in the signal ratio, with a control signal flat, not every such curve was filed as active; the % refers to the signal ratio; further: potency means the concentration at half of the fitted maximal effect). An outline of the steps:
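ME-180 NFkB-bla cells (beta-lactamase under NFkB response element), plated overnight, treated with compound then 10 pM TNF alpha (about EC50) for 5 hrs at 37 C. LiveBLAzer FRET read at 460/530 nm emission, 405 nm excitation.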

Experiment [16] in a line: qHTS Assay for Identification of Small Molecule Agonists for Thrombopoietin (TPO) Signaling Pathway (AID 917). Further: on the % scale 0 is the no-effect control and ±100 the full control effect. The procedure, abridged: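 Luciferase reporter (Glycoprotein IIb promoter) in IL-3-deprived Ba/F3 cells carrying human TPO receptor; compounds co-added with 26 pM TPO, incubated 24 h, 37 C. Steadylite luminescence measured after 10 min.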
The target of experiment [17] is Muscarinic acetylcholine receptor M1 (Rattus norvegicus) (UniProt P08482). In words: qHTS Assay for Antagonists of Acetylcholine Muscarinic M1 Receptor: Measurement of IP-One Response (AID 944). Further: nearly all actives have a fitted effect of over 75% in size. An outline of the steps:
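Antagonist mode with rat M1 receptor transfected into CHO cells. Compound is added first for 10 min, carbachol at its EC80 follows for 30 min, and lysis reagents then allow TR-FRET detection of accumulated IP1.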

The target is the same in experiment [18]. In words: qHTS Assay for Antagonists of Acetylcholine Muscarinic M1 Receptor: Kinetic Measurement of Intracellular Calcium Response (AID 943).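 Further: Fluo-4 calcium signal as peak divided by basal fluorescence over 4 min; nearly all actives have a fitted effect of over 75% in size.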 The procedure, abridged: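 Antagonism is measured as inhibition of the carbachol-evoked calcium rise in CHO cells transfected with rat M1. Cells are dye-loaded, exposed to compound for 10 min, then stimulated with 100 nM carbachol (EC80).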

Experiment [19] has as its target Pyruvate kinase PKM (Homo sapiens) (UniProt P14618). The experiment in a line: qHTS Assay for Activators of Human Muscle Pyruvate Kinase (AID 954; active means well fitted curve in the direction sought with a large enough effect, not every such curve was filed as active;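 further: 0% = uninhibited enzyme and -100% = no enzyme or full thiadiazolimine inhibition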). An outline of the steps: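 PKM2, human, >95% pure, 0.1 nM; PEP 0.5 mM (Km), ADP 0.1 mM; 50 mM imidazole pH 7.2, 50 mM KCl, 0.01% Tween 20, 0.05% BSA; 1 h RT; luciferase luminescence readout.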

3',5'-cyclic-AMP phosphodiesterase 4B (Homo sapiens), sequence (Q07343 whole entry, looked up): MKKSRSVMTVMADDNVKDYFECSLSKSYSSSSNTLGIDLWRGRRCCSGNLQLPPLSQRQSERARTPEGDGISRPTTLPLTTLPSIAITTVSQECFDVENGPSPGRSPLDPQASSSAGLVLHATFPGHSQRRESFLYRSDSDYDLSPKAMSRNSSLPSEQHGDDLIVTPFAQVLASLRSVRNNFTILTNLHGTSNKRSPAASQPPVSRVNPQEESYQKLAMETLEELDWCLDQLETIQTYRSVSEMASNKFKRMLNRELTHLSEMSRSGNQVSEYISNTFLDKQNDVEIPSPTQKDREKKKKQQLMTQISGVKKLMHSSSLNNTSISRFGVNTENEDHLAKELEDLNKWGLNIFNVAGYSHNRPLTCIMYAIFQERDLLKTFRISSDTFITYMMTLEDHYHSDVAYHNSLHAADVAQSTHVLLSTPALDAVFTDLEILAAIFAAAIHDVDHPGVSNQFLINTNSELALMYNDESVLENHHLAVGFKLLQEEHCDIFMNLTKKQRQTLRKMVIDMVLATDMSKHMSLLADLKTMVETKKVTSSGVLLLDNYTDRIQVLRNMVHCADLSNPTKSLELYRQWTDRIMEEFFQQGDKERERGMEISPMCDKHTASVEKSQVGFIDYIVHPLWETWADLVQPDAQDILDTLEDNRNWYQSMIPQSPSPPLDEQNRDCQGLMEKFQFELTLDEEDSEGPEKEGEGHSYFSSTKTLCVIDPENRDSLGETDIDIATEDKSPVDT
Cytochrome P450 1A2 (Homo sapiens), sequence (P05177 whole entry, looked up): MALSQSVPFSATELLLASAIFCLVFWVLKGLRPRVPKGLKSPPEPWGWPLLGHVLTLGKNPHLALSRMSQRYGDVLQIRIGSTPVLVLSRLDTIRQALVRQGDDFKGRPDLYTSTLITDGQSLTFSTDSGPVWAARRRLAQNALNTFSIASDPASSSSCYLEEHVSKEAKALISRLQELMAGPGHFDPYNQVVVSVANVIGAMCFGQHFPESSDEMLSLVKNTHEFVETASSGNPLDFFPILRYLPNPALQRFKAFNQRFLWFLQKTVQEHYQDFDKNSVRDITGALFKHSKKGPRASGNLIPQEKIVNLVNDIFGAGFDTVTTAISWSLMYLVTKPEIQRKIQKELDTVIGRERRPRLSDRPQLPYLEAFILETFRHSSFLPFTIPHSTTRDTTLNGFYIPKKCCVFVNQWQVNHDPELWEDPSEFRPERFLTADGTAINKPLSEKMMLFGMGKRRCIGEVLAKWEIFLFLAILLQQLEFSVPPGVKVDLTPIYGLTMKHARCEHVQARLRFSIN
Alpha-galactosidase A (Homo sapiens), sequence (P06280 whole entry, looked up): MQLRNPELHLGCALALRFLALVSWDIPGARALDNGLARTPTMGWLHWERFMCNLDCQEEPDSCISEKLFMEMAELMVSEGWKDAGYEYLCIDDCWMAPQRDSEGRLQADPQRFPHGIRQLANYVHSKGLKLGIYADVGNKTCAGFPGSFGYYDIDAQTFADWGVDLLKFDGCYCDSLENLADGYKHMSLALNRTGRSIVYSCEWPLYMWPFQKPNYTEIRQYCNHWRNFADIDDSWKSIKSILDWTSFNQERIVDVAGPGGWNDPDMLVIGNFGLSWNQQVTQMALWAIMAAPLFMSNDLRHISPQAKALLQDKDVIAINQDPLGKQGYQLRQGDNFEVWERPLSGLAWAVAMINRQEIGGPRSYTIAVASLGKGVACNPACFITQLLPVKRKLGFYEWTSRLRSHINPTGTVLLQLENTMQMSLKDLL
Pyruvate kinase (Leishmania mexicana), sequence (Q27686 2-499 E452W): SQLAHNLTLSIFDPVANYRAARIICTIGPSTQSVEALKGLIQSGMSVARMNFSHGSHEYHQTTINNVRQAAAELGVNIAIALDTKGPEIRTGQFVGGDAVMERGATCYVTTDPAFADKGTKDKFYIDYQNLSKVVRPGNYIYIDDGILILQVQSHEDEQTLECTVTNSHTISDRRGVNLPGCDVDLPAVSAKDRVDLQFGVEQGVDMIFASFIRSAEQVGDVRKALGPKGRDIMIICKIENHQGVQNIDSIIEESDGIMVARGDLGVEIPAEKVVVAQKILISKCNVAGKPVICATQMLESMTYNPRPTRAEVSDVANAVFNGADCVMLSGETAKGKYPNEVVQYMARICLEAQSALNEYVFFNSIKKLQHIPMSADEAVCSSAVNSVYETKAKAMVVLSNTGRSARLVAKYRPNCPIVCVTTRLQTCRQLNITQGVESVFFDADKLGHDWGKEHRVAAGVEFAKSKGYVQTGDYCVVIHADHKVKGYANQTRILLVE
Muscarinic acetylcholine receptor M1 (Rattus norvegicus), sequence (P08482 whole entry, looked up): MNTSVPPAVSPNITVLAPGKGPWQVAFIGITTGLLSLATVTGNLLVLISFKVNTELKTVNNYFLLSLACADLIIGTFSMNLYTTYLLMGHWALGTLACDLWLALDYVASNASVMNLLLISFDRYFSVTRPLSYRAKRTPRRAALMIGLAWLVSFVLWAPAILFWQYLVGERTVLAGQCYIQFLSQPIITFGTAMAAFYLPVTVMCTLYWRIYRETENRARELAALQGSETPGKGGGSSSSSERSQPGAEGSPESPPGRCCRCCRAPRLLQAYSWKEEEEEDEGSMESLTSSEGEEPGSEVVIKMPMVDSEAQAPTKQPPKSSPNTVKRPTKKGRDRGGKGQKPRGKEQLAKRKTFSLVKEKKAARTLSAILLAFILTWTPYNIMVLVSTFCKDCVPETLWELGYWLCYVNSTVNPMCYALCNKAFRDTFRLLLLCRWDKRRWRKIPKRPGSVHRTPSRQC
Cytochrome P450 3A4 (Homo sapiens), sequence (P08684 whole entry, looked up): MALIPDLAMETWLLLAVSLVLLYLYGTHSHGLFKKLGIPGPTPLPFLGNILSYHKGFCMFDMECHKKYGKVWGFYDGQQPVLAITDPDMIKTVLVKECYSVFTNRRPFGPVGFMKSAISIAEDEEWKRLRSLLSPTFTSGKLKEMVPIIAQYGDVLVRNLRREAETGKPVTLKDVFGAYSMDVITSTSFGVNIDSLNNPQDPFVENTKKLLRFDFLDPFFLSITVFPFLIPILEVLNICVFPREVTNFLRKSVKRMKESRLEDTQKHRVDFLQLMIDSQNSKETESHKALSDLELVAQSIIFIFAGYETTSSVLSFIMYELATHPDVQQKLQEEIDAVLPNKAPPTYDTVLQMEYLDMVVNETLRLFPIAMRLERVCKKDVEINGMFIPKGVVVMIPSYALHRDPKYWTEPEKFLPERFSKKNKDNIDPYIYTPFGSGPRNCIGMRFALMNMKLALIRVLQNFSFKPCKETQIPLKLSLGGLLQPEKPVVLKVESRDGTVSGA
Pyruvate kinase PKM (Homo sapiens), sequence (P14618 whole entry, looked up): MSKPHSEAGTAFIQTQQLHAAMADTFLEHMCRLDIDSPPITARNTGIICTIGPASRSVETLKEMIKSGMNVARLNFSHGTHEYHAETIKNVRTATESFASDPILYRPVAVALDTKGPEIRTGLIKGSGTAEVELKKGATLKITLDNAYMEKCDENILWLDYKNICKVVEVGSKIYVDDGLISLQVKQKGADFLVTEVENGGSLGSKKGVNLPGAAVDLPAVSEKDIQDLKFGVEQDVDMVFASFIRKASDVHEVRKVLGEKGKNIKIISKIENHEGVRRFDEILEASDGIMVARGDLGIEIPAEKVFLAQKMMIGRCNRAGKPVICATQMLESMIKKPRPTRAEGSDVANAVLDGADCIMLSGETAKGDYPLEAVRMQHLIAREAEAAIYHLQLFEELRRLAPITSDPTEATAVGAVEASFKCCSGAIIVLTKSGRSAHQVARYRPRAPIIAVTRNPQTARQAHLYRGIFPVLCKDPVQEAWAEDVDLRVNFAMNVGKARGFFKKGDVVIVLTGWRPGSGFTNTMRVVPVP

In the case of `Oc1ccc([C@@H]2CNCCc3c2cc(O)c(O)c3Cl)cc1`, the activity change, negative = inhibition in [1] is -5.37% [at 38 µM]; in [3], 1.42% [at 38 µM]. In addition, the Potency entry in [2], in experiment [7], in experiment [9] and in experiment [13] was “inactive” throughout. Moreover, the activity, negative = inhibition in experiment [4] is 18.7% [at 38 µM]. For the same compound, the Potency in [5] was greater than 46 µM; in [6], greater than 46 µM; in experiment [10], 3.16 µM (active). Besides, the outcome in experiment [8], in experiment [11] and in [12] was inactive.

`CSc1ccc(NC(=O)Nc2cc(C)ccn2)cc1`: the activity change, negative = inhibition in experiment [1] is 0.23%; in experiment [3], -18.9%. Also, the results for the Potency in [2], in experiment [5] and in experiment [6] were 0.501 µM (active), greater than 46 µM and greater than 9.22 µM, respectively. For the same compound, the activity, negative = inhibition in experiment [4] is -7.77%. For the same compound, the Potency entry in experiment [7] and in [14] was “inactive” in each case.

For `CC(CO)(CO)N=Cc1cc(I)cc(I)c1O`, the activity, negative = inhibition in experiment [4] is -24.6%. The Potency in [6] was greater than 9.22 µM. Moreover, the Potency result in [7] and in [14] was “inactive” each time.

Turning to `CC(C)C[C@H](NC(=O)[C@@H](O)[C@@H](N)Cc1ccccc1)C(=O)O`, the activity change, negative = inhibition is 16.3% [at 38 µM] and 2.81% [at 38 µM] in experiment [1]; -15.3% [at 38 µM] and -3.04% [at 38 µM] in experiment [3]. Further, the Potency result in experiment [2], in experiment [7], in [14], in experiment [17] and in experiment [13] was “inactive” each time. Besides, in experiment [4], the activity, negative = inhibition is 25.1% [at 38 µM] and 3.44% [at 38 µM]. Further, the results for the Potency in experiment [5], in experiment [6] and in [15] were greater than 46 µM, greater than 46 µM and 1.58 µM (active), respectively. Further, the compound was classed as inactive in experiment [8], in experiment [16], in [11] and in [12].

In the case of `Nc1ccc(CCNc2ncnc3c2ncn3[C@@H]2O[C@@H](CO)[C@H](O)[C@@H]2O)cc1`, the activity change, negative = inhibition in [1] was -2.21% [at 38 µM]; in [3], 3.61% [at 38 µM]. The Potency result in experiment [2], in [7], in [14], in experiment [9], in [18] and in experiment [13] was “inactive” in each case. The activity, negative = inhibition in [4] was 17.4% [at 38 µM]. For the same compound, the Potency in experiment [5] and in experiment [6] was greater than 46 µM in each case. The compound was called inactive in experiment [8], in [16], in experiment [11], in experiment [19] and in experiment [12].

Consider `Oc1ccc([C@@H]2CNCc3sccc32)cc1O`, for which the figures for the activity change, negative = inhibition in experiment [1] and in [3] were -15.6% [at 38 µM] and 8.54% [at 38 µM], respectively. Further, the Potency entry in experiment [2], in experiment [7], in [14], in experiment [9], in experiment [17] and in experiment [13] was “inactive” each time. Besides, in [4], the activity, negative = inhibition was 5.59% [at 38 µM]. The Potency in experiment [5] and in [6] was greater than 46 µM throughout. Besides, the compound was called inactive in [8], in experiment [11], in [19] and in experiment [12].

Consider `CC(C)N(Cc1ccccc1)S(=O)(=O)c1n[nH]c(C(C)(C)C)n1`, for which the activity change, negative = inhibition was -0.248% in experiment [1] and 4.29% in experiment [3]. The Potency entry in experiment [2], in experiment [7] and in experiment [14] was “inactive” each time. Further, in [4], the activity, negative = inhibition was -2.12%. Moreover, the Potency in experiment [5] is greater than 46 µM; in experiment [6] it was greater than 9.22 µM.
